Source: PubChem
Mdm2 MdmX PPI – inhibitors of human Mdm2-MdmX association, primary screen, cell-based, luminescence, split luciferase, SaOS-2, uHTS; Protein Mdm4 (Homo sapiens) + E3 ubiquitin-protein ligase Mdm2 (Homo sapiens), …; SaOS-2 split-luciferase Mdm2/MdmX complementation; inhibition, % at 8 µM; 330,000 tested, 3% active; AID 485346, 2010;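 active = inhibition of at least 50% at 8 µM in the primary screen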
Target sequence (O15151 whole entry, looked up): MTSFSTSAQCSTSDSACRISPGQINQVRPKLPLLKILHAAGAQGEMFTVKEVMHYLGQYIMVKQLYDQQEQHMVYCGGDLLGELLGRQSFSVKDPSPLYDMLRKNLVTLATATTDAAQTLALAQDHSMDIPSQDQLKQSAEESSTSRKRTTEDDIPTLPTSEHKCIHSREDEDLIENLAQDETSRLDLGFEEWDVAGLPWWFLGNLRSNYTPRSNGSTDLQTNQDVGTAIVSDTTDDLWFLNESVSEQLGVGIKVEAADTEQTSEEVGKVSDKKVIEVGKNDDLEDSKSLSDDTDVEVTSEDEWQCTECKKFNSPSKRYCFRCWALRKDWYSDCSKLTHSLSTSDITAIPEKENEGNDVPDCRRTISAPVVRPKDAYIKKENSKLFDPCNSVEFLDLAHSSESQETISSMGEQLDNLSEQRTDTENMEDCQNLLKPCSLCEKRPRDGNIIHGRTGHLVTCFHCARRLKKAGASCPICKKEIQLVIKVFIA
Target sequence (Q00987 whole entry, looked up): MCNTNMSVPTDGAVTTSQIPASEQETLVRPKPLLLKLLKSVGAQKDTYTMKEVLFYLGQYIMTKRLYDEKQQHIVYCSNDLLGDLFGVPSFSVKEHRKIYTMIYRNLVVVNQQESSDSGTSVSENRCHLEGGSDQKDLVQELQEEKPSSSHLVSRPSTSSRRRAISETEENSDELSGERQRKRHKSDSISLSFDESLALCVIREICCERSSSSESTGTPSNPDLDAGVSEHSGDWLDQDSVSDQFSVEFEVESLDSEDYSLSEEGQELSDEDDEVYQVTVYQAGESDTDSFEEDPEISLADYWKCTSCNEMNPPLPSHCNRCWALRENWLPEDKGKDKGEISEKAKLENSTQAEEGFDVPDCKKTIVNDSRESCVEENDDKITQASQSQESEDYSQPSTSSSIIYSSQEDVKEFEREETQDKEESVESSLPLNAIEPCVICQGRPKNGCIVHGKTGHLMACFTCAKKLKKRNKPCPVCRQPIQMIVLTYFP
Beta apoptosis – inhibitors of cytokine-induced beta cell apoptosis, primary screen, luminescence | 300,000 tested, 0.8% active | protection from apoptosis, % (concentration not given with the values) | INS-1E cytokine-induced death, ATP luminescence, 48 h; percent of positive-control rescue, neutral wells zero;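 active = Every replicate reaches about 75%, or at least half do and their mean reaches it too, limit read from the data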;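 also: 0% = cytokine-treated negative control wells and 100% = positive control rescue; higher means more ATP so stronger rescue from cytokine killing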
SKKanGAS inh – S. pyogenes SKKanGAS growth inhibitors in kanamycin, primary screen, streptokinase expression inhibitor project, SKKanGAS strain, BacTiter-Glo luminescence | AID 1662, 2009 | 6 h | 300,000 tested, 1.3% active | inhibition, % at 7.5 µM;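 active = mean replicate score, as percent of positive control median, at least 50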;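 also: strain carries kanamycin resistance gene driven by streptokinase promoter and grows in 40 µg/ml kanamycin; loss of luminescence reflects streptokinase promoter inhibition or plain growth inhibition; 0% = median of DMSO wells and 100% = positive control at its reference dose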
CSC inhib – cancer stem cell viability inhibitors, primary screen, luminescence | cancer stem cell-like cells viability | inhibition, % at 7.5 µM | 300,000 tested, 1.1% active | AID 2717, 2010; in the data active = inhibition above about 75%; tested in HMLE shEcad cells
NR3A LBD binder – binders of NR3A ligand-binding domain, primary screen, biophysical, differential scanning fluorimetry, uHTS; Glutamate receptor ionotropic, NMDA 3A (GRIN3A) ligand-binding domain; NR3A LBD differential scanning fluorimetry, Tm shift; 0% = protein alone, 100% = glycine-bound protein; Tm shift relative to glycine control, % at 25 µM; 340,000 tested, 2.5% active;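 active = melting temperature shift of at least 10% of the positive control shift, at one fixed dose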
MPTP block – mitochondrial permeability transition pore inhibitors, primary screen, biochemical, isolated mouse mitochondria, absorbance; Ca2+ swelling absorbance, 30 min; inhibition, % at 10 µM; 360,000 tested, 1.4% active; AID 602449, 2012;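 active = inhibition of 50% or more, scaled per plate between neutral and stimulator controls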;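 also: 0% = DMSO wells given calcium and 100% = 1 mM EGTA wells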
Mdm2 MdmX conf – Mdm2-MdmX complex disruptors, retested hits, confirmation, luminescence, single concentration; shares compounds with Mdm2 MdmX PPI; Mdm2-MdmX binding, luminescent assay; inhibition, % at 8 µM; 10,000 tested, 55% active; AID 489028, 2010; in the data active = inhibition above about 40%
FLuc counter – full-length luciferase signal inhibition, confirmation, counter-screen for Mdm2/MdmX interaction inhibitor project, cell-based, single concentration, SaOS-2. AID 504607, 2011. 6,200 tested, 77% active. shares compounds with Mdm2 MdmX PPI. inhibition, % at 8 µM. SaOS-2 full-length luciferase counterscreen, luminescence;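 active = mean inhibition at 8 µM reaching about 37%, which flags the compound as non-specific, limit read from the data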;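 also: p53-null SaOS-2 cells with luciferase driven by a doxycycline-inducible promoter; compound on cells about two nights before reading with doxycycline added after day one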
MPTP counter – fluorescence retest of MPTP screen hits in isolated mitochondria, single concentration. shares compounds with MPTP block. membrane potential, Rhodamine 123 fluorescence. inhibition, % at 10 µM. 5,000 tested, 78% active; in the data active = inhibition above about 22%;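 also: 0% = DMSO vehicle and 100% = positive control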
* marks the source's active call; other numbers are inactive results; ? = inconclusive; . = not tested or not shown. This is a sample that favours compounds with a hit; in the whole collection about 6.9% have one here.

SMILES	Mdm2 MdmX PPI	Beta apoptosis	SKKanGAS inh	CSC inhib	NR3A LBD binder	MPTP block	Mdm2 MdmX conf	FLuc counter	MPTP counter
CC(=O)c1cccc(NC(=O)C(C)OC(=O)c2cccc(-n3cnnn3)c2)c1 (centres undefined)	-2	-1	-9	12	0	3	.	.	.
O=[N+]([O-])c1ccc(NC(=S)NCCc2ccc(F)cc2)cc1	86*	76*	0	2	30*	100*	63*	86*	81*
CCCc1ccc(C2C3=C(CC(C)(C)CC3=O)NC3=C2C(=O)c2ccccc23)cc1 (centres undefined)	76*	35	26	89*	0	81*	-2	.	52*
Oc1nc(Nc2ccc(Cl)cc2Cl)sc1/C=C1\C=Nc2ccccc21	86*	.	115*	0	23*	96*	34	.	58*
Cn1c2c(c(=O)n(C)c1=O)C(C(F)(F)F)(C(F)(F)F)N=C(c1ccc(Cl)cc1)N2	94*	139*	15	.	3	99*	90*	52*	84*
O=C(Nc1cccc([N+](=O)[O-])c1)Nc1ccc2c(c1)CCC2	72*	36	5	-3	34*	86*	22	.	76*
Cc1cc(/C=C2\SC(=S)N(C)C2=O)c(C)n1-c1cccc(O)c1	78*	-1	91*	?	5	66*	79*	98*	66*
O=[N+]([O-])c1ccc2c(c1)nc1n2CCCCC1	-6	-6	-4	-8	0	2	.	.	.
COc1ccc(/C=N/NS(=O)(=O)c2ccccc2)cc1OS(=O)(=O)c1ccccc1	11	-4	6	10	0	3	.	.	.
O=C(Nc1ccc(Cl)c(Cl)c1)Nc1ccon1	56*	11	67*	47	28*	69*	66*	56*	103*
N#CC(c1ccc(Cl)cc1)c1ccc2c(C(F)(F)F)cc(C(F)(F)F)nc2n1 (centres undefined)	99*	124*	38	-13	-1	87*	95*	24	108*
COc1ccc(Oc2ccc(/C=C/C(=O)c3ccc(O)cc3)cc2[N+](=O)[O-])cc1	98*	10	-11	94*	20*	88*	33	.	66*
Cc1onc(-c2ccccc2)c1C(=O)N[C@@H]1C(=O)N2C1SC(C)(C)[C@@H]2C(=O)O (some centres undefined)	.	.	.	.	-1	-1	.	.	.
Fc1ccccc1CSc1nnc(-c2ccccc2)o1	-228	.	19	-3	0	2	.	.	.
COC(=O)C[C@@H]1CC[C@H](NC(=O)c2ccc3c(c2)OCO3)[C@@H](CO)O1	.	.	.	.	.	0	.	.	.
N#C/C(=N\Nc1cccc(C(F)(F)F)c1)C(=O)c1ccsc1	78*	47	33	52	16*	84*	63*	67*	57*
Cc1cccc(C2(c3cccc(C)c3)CC2C(=O)Nc2ccc([N+](=O)[O-])cc2O)c1 (centres undefined)	90*	.	72*	.	15*	96*	94*	51*	68*
O=C(/C=C/c1ccccc1)NC(NC(=S)Nc1cc(Cl)ccc1Cl)C(Cl)(Cl)Cl (centres undefined)	89*	11	52*	?	30*	97*	87*	31	74*
CCN=c1scc(-c2ccccc2)n1/N=C/c1ccccn1	85*	39	-6	29	-5	66*	66*	127*	46*
